The text below walks through data of PubChem BioAssay AID492997 (Johns Hopkins Ion Channel Center, 2010).

In all, about 4,900 compounds went through this assay and about 2,000 (41%) were called active.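 The calls were made as follows: active = thallium signal drop beyond 5 SD of the untreated control mean, on both duplicate plates; inactive = the rest.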 So high a share suggests a set chosen from earlier hits. These entries were drawn from the full list.

This assay can be described thus: nonspecific activity without KCNK9 expression – cell-based, second counter screen, non-induced KCNK9-HEK293, counter-screen for KCNK9 inhibitor project, confirmation (AID 492997).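 As to inhibition: plate controls were buffer only IC0 wells for no effect and SID17386958 at its maximal inhibitory level for full effect.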 The note with it: non-induced KCNK9-HEK293, FluxOR thallium flux, at 10 µM; hits give high values. A general note: Counterscreens check selectivity or assay interference.
Regarding `CCCCCCN=C(CC)c1c(O)n(CCCC)c(=O)[nH]c1=O`, the inhibition (commonly the share of the control response that was lost under treatment) is 32% (active).

Consider `CCOC(=O)C1SC2(C(F)(F)C(F)F)CC1(O)c1c(c(OC)c3occc3c1OC)O2` (stereo unspecified), for which the inhibition entry was “inactive”.

For `CCCCCCCCCCCCn1ccc(=N)cc1`, the inhibition is 29.5% (active).

For the compound `CC(C)(C)c1ccc(OC(=O)N2CCCCC2)cc1`, the inhibition entry is “inactive”.

`CC(C)n1c(=O)c(C=Nc2ccc(Br)cc2)c(O)n(Cc2ccco2)c1=O`: the inhibition result was “inactive”.

As for `CC(C)(C)c1ccc(CN2C(=O)CN=C(c3ccccc3)c3ccccc32)cc1`, the inhibition is 50% (active).
